Data reported in PubChem BioAssay (NCI).
Compounds without any hit were thinned out: in the full panel of roughly 79,000, 15% have a hit. No stated cut-off is given here; in the data, active means growth inhibition above about 70%; inactive means the rest.

How the values were obtained:
[1] = NCI Yeast Anticancer Drug Screen. Data for the rad50 strain (AID 155);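 further: 0% = growth of vehicle-only cultures of the same strain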; details: S. cerevisiae rad50 strain growth inhibition; at 50.0 µM; stronger effect = higher value
Summary of the method: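 DNA repair mutant yeast, compound exposure, growth read-out; inhibition is taken relative to vehicle.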

[2] = NCI Yeast Anticancer Drug Screen. Data for the mec2-1 strain (AID 157); details: S. cerevisiae mec2-1 strain, at 50.0 µM, stronger effect = higher value
Summary of the method: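 Yeast mec2-1 mutant treated with compound. Readout: growth inhibition vs vehicle controls.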

[3] = NCI Yeast Anticancer Drug Screen. Data for the sgs1 mgt1 strain (AID 161);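 further: 0% = growth of cultures given vehicle only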; details: S. cerevisiae sgs1 mgt1 strain, at 50.0 µM, stronger effect = higher value
Summary of the method: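 Genetically altered yeast, compound exposure, growth inhibition relative to vehicle.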

[4] = NCI Yeast Anticancer Drug Screen. Data for the cln2 rad14 strain (AID 165);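 further: 0% = growth equal to vehicle treated cultures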; details: S. cerevisiae cln2 rad14 strain, at 50.0 µM, stronger effect = higher value
Summary of the method: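 cln2 rad14 yeast strain; compound exposure; growth inhibition read vs vehicle controls.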

[5] = NCI Yeast Anticancer Drug Screen. Data for the bub3 strain (AID 167); details: S. cerevisiae bub3 mutant strain, at 50.0 µM, stronger effect = higher value
Summary of the method: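 In this screen, a yeast mutant lacking normal mitotic checkpoint function is challenged with compound. Relative growth versus vehicle gives the inhibition value.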

[6] = NCI Yeast Anticancer Drug Screen. Data for the mlh1 rad18 strain (AID 175); details: S. cerevisiae mlh1 rad18 strain growth inhibition; at 50.0 µM; stronger effect = higher value
Summary of the method: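 Yeast w/ defined DNA-repair lesions; compound exposure; growth vs vehicle controls → % inhibition.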

Measured: growth inhibition

NC1c2ccccc2CCc2ccccc21
inactive: [1] 13.6% | [2] -13.7% | [3] 17.6% | [4] 3.55% | [5] 6.8% | [6] 6.8%

O=C(CNc1ccc(Cl)cc1Cl)NC1C=Cc2ccc(S(=O)(=O)Nc3ccc(Cl)cc3Cl)cc2C1=O (stereo not given)
inactive: [1] 34.5% | [2] 20.4% | [3] 44% | [4] 14.2% | [5] 29.1% | [6] 33.1%

CCOC(=O)C(C)(C(=O)OCC)n1cnc2c1c(=O)n(C)c(=O)n2C
inactive: [1] 8.05% | [2] -7.6% | [3] -12.6% | [4] 9.8% | [5] 10.8% | [6] 4.8%

CSc1ccc(NC(=O)NNP(=S)(Oc2ccc(C(C)(C)C)cc2)Oc2ccc(C(C)(C)C)cc2)cc1
inactive: [1] -10.7% | [2] -18.1% | [3] 0.5% | [4] 13.8% | [5] -5.75% | [6] -6.2%

CCOC(=O)C/C(C)=N\NS(=O)(=O)c1ccc([N+](=O)[O-])cc1
inactive: [1] 3.05% | [2] -16.5% | [3] 8.85% | [4] -30.1% | [5] 8% | [6] 2.45%

O=C(O)c1ccccc1Nc1ccccc1[N+](=O)[O-]
inactive: [1] -4% | [2] 22.5% | [3] 17.2% | [4] 8.15% | [5] 27.1% | [6] 17.6%

Cc1ccc(C(=O)Nc2ccc(CP(=O)(O)O)cc2CP(=O)(O)O)cc1N
inactive: [1] -25.1% | [2] -14.8% | [3] 19.3% | [4] 6.05% | [5] -14.7% | [6] 1.8%

Cc1ccc(C(=O)O)c(C(=O)O)c1
inactive: [1] -11.2% | [2] -18.9% | [3] -18.4% | [4] -4.25% | [5] -17.1% | [6] 1.75%

NC(CC(=O)OCc1ccccc1)C(=O)OCc1ccccc1 (stereo not given)
inactive: [1] 9.1% | [2] 9.3% | [3] 16.1% | [4] -5.9% | [5] 3.55% | [6] 4.15%

Cc1c(-c2ccccc2)[nH]c2ccc(Cl)cc2c1=O
inactive: [1] -7.5% | [2] -30.9% | [3] 28.9% | [4] 2.8% | [5] -5.1% | [6] 6.25%

CC(=O)N(CN1C(=O)CCC1C(=O)O)c1cccc(O)c1 (stereo not given)
inactive: [1] 8.45% | [2] 9% | [3] -10.2% | [4] -5.7% | [5] -12.7% | [6] -66.7%

Cc1cc(C)c(C2CC(O)C(CO)O2)cc1C (stereo not given)
inactive: [1] -2% | [2] -20.9% | [3] -10.1% | [4] 14.1% | [5] -3.35% | [6] 21.4%

OCCCOc1ccc2ccccc2c1
inactive: [1] 21.4% | [2] 10.2% | [3] 28.4% | [4] 3.95% | [5] -7.25% | [6] 9.85%

C1=Nc2ccccc2Cn2nncc21
inactive: [1] 19.7% | [2] 21% | [3] 43.1% | [4] 18.4% | [5] 17.1% | [6] 41.5%

O=C1C2C3C=CC(O3)C2C(=O)N1CCN1CCCCC1 (stereo not given)
inactive: [1] -0.75% | [2] -4.8% | [3] -0.65% | [4] 6.5% | [5] -2.15% | [6] -6.05%

O=C(O)C12C3CCC(C3)C1(C(=O)O)C1CCC2C1 (stereo not given)
inactive: [1] -13.3% | [2] -13.9% | [3] -14.4% | [4] 24.3% | [5] -0.65% | [6] -12.2%

CCOc1ccccc1NC(=O)CC(=O)N1N=C(C)C(N=Nc2ccccc2C(=O)O)C1=O (stereo not given)
inactive: [1] 18.1% | [2] 3.5% | [3] 1.6% | [4] -2.3% | [5] -3.35% | [6] 17.6%

CCCC1OC(c2ccccc2)OCC1CC (stereo not given)
inactive: [1] 6.45% | [2] 20.2% | [3] -12.7% | [4] -36.9% | [5] 15.8% | [6] 9.05%

COc1ccc(Sc2cccc(Cl)c2)c(C(=O)O)c1
inactive: [1] -21.8% | [2] -18.4% | [3] -27.2% | [4] 3.8% | [5] -0.55% | [6] 6.5%

CC1CC[C@]2(C(=O)O)CCC3(COC(=O)/C=C\c4ccc(O)cc4)C(=CCC4[C@@]5(C)CC[C@H](O)C(C)(C)C5CC[C@]43C)[C@@H]2[C@H]1C (stereo not given in full)
inactive: [1] -1.9% | [2] 1.35% | [3] -1.65% | [4] 5.55% | [5] -3.1% | [6] -17.8%

CSc1nc2nc[nH]c(=O)c2[nH]1
inactive: [1] -3.55% | [2] -11.6% | [3] -5.75% | [4] -14.1% | [5] -5.35% | [6] -2.5%

O=C1CC(=O)N2C=CC=CC2N1 (stereo not given)
inactive: [1] -14.8% | [2] -21.6% | [3] -23.1% | [4] -4.7% | [5] -16.7% | [6] -13.5%

CC(O)C(O)C(O)C(O)C=O (stereo not given)
inactive: [1] -13.2% | [2] -11.8% | [3] 3.8% | [4] 14.1% | [5] 7% | [6] -10.2%

O=C(O)CCCc1ccc2c(c1)oc1ccccc12
inactive: [1] -18.6% | [2] -6.3% | [3] 1.5% | [4] -18.6% | [5] 13.6% | [6] 20.9%

CC(=O)Oc1cc(C=O)ccc1O
inactive: [1] 0.75% | [2] 6.7% | [3] -3.3% | [4] 1.65% | [5] -7.25% | [6] -7.6%

CCCN(CCC)CCCCCCCCN
inactive: [1] 29.1% | [2] -13.2% | [3] -3.2% | [4] 12.8% | [5] -7.9% | [6] 16.2%

S=C([S-])[P+](C1CCCCC1)(C1CCCCC1)C1CCCCC1
inactive: [1] -30.9% | [2] -39.1% | [3] -28.2% | [4] -29.2% | [5] -39.1% | [6] -39.2%

CCc1c(Sc2ccccn2)n(COCc2ccccc2)c(=O)[nH]c1=O
inactive: [1] -14.5% | [2] -4.4% | [3] -24.9% | [4] -16.4% | [5] -17.8% | [6] -16.1%

CC(=O)OCCOCNC(=S)NN
inactive: [1] -7.55% | [2] 7.8% | [3] 11.2% | [4] -16.3% | [5] -3.95% | [6] -4.8%

COCCNc1cncc(C(N)=O)c1
inactive: [1] 15% | [2] 6.9% | [3] 9.15% | [4] -19.2% | [5] 2.45% | [6] 10.9%

O=C(NC(Cc1ccccc1)C(=O)NC(Cc1c[nH]c2ccccc12)C(=O)O)OCc1ccccc1 (stereo not given)
inactive: [1] 1.9% | [2] 7.45% | [3] -3.95% | [4] -7.3% | [5] -3.55% | [6] 12.2%

C/C=C/C=C/C(=O)CCC1(C)OC(=O)C(C)=C1O (stereo not given)
inactive: [1] -0.9% | [2] 0.45% | [3] 2.4% | [4] -4.35% | [5] -3.45% | [6] 6.25%

O=C1OC2(OC2c2ccccc2)c2ccccc21 (stereo not given)
inactive: [1] 0.25% | [2] -8.95% | [3] -37.2% | [4] -15.2% | [5] -29.8% | [6] -22.1%

CC1(C)COCOC1c1ccccc1 (stereo not given)
inactive: [1] -6.2% | [2] 11.3% | [3] -21.4% | [4] -11.8% | [5] -1% | [6] 6.4%

CCN(CC)c1ccc(/C=C(\C#N)C(N)=S)cc1
inactive: [1] 35.4% | [2] 23.6% | [3] 45.2% | [4] 0.85% | [5] 15.6% | [6] 16.5%

CC1(C)Oc2ccc3c(=O)cc(-c4ccccc4)oc3c2C1C(=O)O (stereo not given)
inactive: [1] 4.7% | [2] -14.5% | [3] -18.6% | [4] -22.6% | [5] 9.7% | [6] -24%

O=[N+]([O-])c1ccc(SC2=NCCCN2)c(Cl)c1
inactive: [1] 36.7% | [2] -0.55% | [3] 33.9% | [4] 11.1% | [5] 32.6% | [6] 26.1%

O=C1OC(=O)C2C3CCC(O3)C12 (stereo not given)
inactive: [1] 13.9% | [2] 7.4% | [3] 4.75% | [4] -0.8% | [5] -0.5% | [6] -5%

CCCCOC(=O)/C=C/c1ccc(OC(C)C)cc1
inactive: [1] 3.95% | [2] -9% | [3] -9.4% | [4] -48.1% | [5] 19.9% | [6] -10.4%

Clc1ccc(N=Cc2ccccc2Cl)cc1
inactive: [1] 34.8% | [2] 16.1% | [3] 25.2% | [4] -13.7% | [5] 42% | [6] 19.7%
